High-throughput results deposited in PubChem BioAssay by National Center for Advancing Translational Sciences (NCATS).
Only some compounds are listed: those with a hit (about 2.5% of all), similar ones and a draw of the others.
CCT chaperon mod – High-Throughput Screening for Modulators of Cytosolic Chaperonin Activity; activity change, % (no concentration beside the values), hits read low; AID 651819, 2012; purified chaperonin ATPase assay, HTRF ADP detection, 30 min; actives 0.3% (n = 360,000); in the data active = activity change below about -30%; also: % is scaled to controls: 0 for no effect and ±100 for the full control effect
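Enzyme 40 or 20 nM (batch-dependent) in Tris pH 7.4/KCl/MgCl2/DTT; cpd 76 uM single point; ATP 10 uM; 30 min 37 °C; Transcreener ADP HTRF detection, 30 min RT; ratio 665/615.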
Akt phos inh – HTS Assay for Inhibitors of Akt Phophorylation: Primary Screen; Neuro2A IGF-stimulated pAkt S473 HTRF, 20 min; hits give low values; activity change, % for hits at 50 µM; actives 0.32% (n = 360,000); AID 651550, 2012; in the data active = activity change below about -80%; inconclusive = mostly about -51% to -80%; also: % is scaled to controls: 0 for no effect and ±100 for the full control effect
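Single-point screen (50 µM final compound) in Neuro2A cells stimulated 20 min with 6 nM IGF at 37 deg C. After lysis, Ser473-phosphorylated Akt read by HTRF (ex 330 nm, em 615/665 nm) as the 665/615 ratio.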
aSyn rescue – qHTS of alpha-syn Inhibitors | Yeast expressing alpha-synuclein, growth rescue, BacTiter-Glo, 24 h | Potency, µM (series often up to 46.1 µM), inactives show top-dose growth rescue (activation), most hits filed as activators | actives 0.14% (n = 370,000); also: potency is read from the fitted curve at half-maximal effect; % of control where 0% means no effect; nearly all actives have a fitted effect of over 65% in size
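Screening used galactose-induced yeast with toxic alpha-synuclein levels, exposed to compound for 24 hr at 30 deg C. Cell growth, read with BacTiter-Glo luminescence, gave the measured signal.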
Apoferritin bind – qHTS Assay for Identification of Novel General Anesthetics | apoferritin/1-aminoanthracene competitive binding, fluorescence | Potency, µM (titrated, usually from 77.5 µM), without a hit: top-dose activity change, negative = displacement, usual class: inhibitors | AID 485281, 2010 | Ferritin light chain (Equus caballus), P02791 | actives 0.074% (n = 350,000); also: potency is read from the fitted curve at half-maximal effect; % is scaled to controls: 0 for no effect and ±100 for the full control effect; nearly all actives have a fitted effect of over 20% in size
Target sequence (P02791 2-175 limits assumed): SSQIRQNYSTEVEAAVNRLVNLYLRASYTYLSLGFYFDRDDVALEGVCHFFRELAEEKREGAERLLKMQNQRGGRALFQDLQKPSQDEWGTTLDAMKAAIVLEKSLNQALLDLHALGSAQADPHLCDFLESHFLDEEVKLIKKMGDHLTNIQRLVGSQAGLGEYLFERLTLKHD
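Horse-spleen apoferritin (10 uM) in 50% saturated 1-aminoanthracene in PBS was incubated 10 min at room temperature with compound. Fluorescence (ex 380, em 535 nm) was normalized to free and bound 1-AMA, with concentration-response fitted by a four-parameter Hill equation.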
Mito fusion act – qHTS Assay for Small Molecule Inhibitors of Mitochondrial Division or Activators of Mitochondrial Fusion. S. cerevisiae fusion-defective mutant growth rescue, CellTiterGlo 48 h. Potency, µM (doses to about 46.1 µM), inactives show at the top dose growth rescue (activation), most hits filed as activators. actives 0.23% (n = 320,000). AID 485298, 2010; also: potency is read from the fitted curve at half-maximal effect; % of control where 0% means no effect; nearly all actives have a fitted effect of over 45% in size
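Growth-rescue viability read-out: after 48 h at the non-permissive 37C in glycerol/ethanol YPEG, yeast mitochondrial fusion mutants are measured by CellTiterGlo luminescence; compounds (23 nl pinned per well) restoring growth score as division inhibitors or fusion activators.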
TDP-43 yeast inh – qHTS of TDP-43 Inhibitors; TDP-43 expressing yeast growth rescue, BacTiter-Glo, 24 h; Potency, µM (highest dose often 46.1 µM), without a hit: top-dose growth rescue (activation), usual class: activators; actives 1.8% (n = 410,000); AID 652104, 2013; also: potency is read from the fitted curve at half-maximal effect; % of control where 0% means no effect; nearly all actives have a fitted effect of over 50% in size
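Yeast expressing TDP-43 (pregrown in raffinose, seeded at OD600=0.02 in galactose medium) exposed to compounds 24 hr at 30 deg C. Growth read by BacTiter-Glo luminescence; rescue of toxicity appears as increased signal.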
Active calls of the source: *; i = inactive; ? = inconclusive; / = no result shown; ! = not confirmed by another sample; [ ] = another dose, or the depositor's remark. Unless noted, calls follow the shape of the dose curve; as a rule, active = well fitted curve in the direction sought with a large enough effect; inconclusive = small, poorly fitted or top-dose-only effect, or another doubt; inactive = no such curve, though single readings can be large; an effect the other way counts as inactive or inconclusive.

SMILES | CCT chaperon mod | Akt phos inh | aSyn rescue | Apoferritin bind | Mito fusion act | TDP-43 yeast inh
CCOc1ccc(NC(=O)c2ccc3c(c2)CCN3S(=O)(=O)CC)cc1 | / | / | / | -3% | / | -9%
CN(C)c1ccc2c(-c3ccccc3)c3ccc(=[N+](C)C)cc-3oc2c1 | / | / | / | -12% | / | /
Cc1nn(C)c(C)c1S(=O)(=O)N1CCCC(C(=O)N2CCN(c3ccc(Cl)cc3)CC2)C1 (centres undefined) | 0 | -107%* | 0% | ? | 4% | 5%
COc1ccc(N2CCN(C(=O)c3cc4c(-c5ccccc5F)nn(C)c4s3)CC2)cc1 | / | / | / | 4% | / | 20µM*
NC(=O)c1ccc(-c2ccc(Br)cc2)o1 | -2 | i | 0% | ? | -2% | 13µM*
CCOC(=S)SCC(=O)Nc1nccs1 | -2 | i | -8% | -12% | 2% | 22µM*
Nc1c2ccccc2nc2ccccc12 | 3 | i | 13% | 233% | -26% | -23%
Cc1ccc(-n2c3c(cc(-c4nc(-c5ccc(Cl)cc5)cs4)c2=O)C(=O)CC(C)(C)C3)cc1 | / | / | / | -2% | / | 11%
O=C1NC(c2cccs2)Nc2sc3c(c21)CCCC3 (centres undefined) | -94* | i | 6% | -5% | 4% | 9%
CN(C(=O)Cc1c(C(=O)O)n(C)c2ccccc12)c1ccc(Cl)cc1 | -3 | i | 3% | 4% | -2% | -23%
O=C(Nc1ccc(S(=O)(=O)N2CCCCC2c2cccnc2)cc1)c1ccc(F)cc1 (centres undefined) | / | / | / | -9% | / | -14%
COC(=O)C1=C2c3[nH]c4ccccc4c3CCN2C(=O)CC1 | -5 | i | 10% | / | / | 10µM*
Cn1cc(S(=O)(=O)N2CCCCCC2)cc1C(=O)N1CCN(c2cccc(C(F)(F)F)c2)CC1 | / | / | / | -16% | / | 0%
Cn1c(=O)c(Oc2ccc(Cl)cc2)c(O)c2ccccc21 | 0 | i | 1% | 0% | 10µM* | -2%
CC1CCCCN1S(=O)(=O)c1ccc(NC(=O)c2cccc(-n3cnnn3)c2)cc1 (centres undefined) | -1 | i | 3% | ? | -5% | 18%
Cc1nc(C/C(=N\Nc2ccccc2)c2ccc(O)cc2O)cs1 | 0 | i | 1% | -19% | -4% | 20µM*
CCOC(=O)COc1cc2c(C(=O)OCC)c(C)oc2cc1Br | 1 | i | 3% | -9% | 4% | 22%
CCOC(=O)c1cnn(-c2cc(C)c3ccccc3n2)c1N | 2 | -133%* | 3% | -9% | 6% | 17%
CCOC(=O)CCN1C(=O)[C@H]2[C@H]3[C@H](O)[C@H](O)C/C(=N/OC[C@@H](O)COCc4ccco4)[C@H]3CC[C@@H]2C1=O | / | / | / | 11%[15.3 µM] | / | /
CC[C@H](C)[C@H](NC(=O)[C@H](Cc1ccc(O)cc1)NC(=O)[C@@H]1CCCN1C(=O)[C@H](CCCN=C(N)N)NC(=O)[C@H](CCCN=C(N)N)NC(=O)[C@@H]1CCCN1C(=O)[C@H](CCCCN)NC(=O)[C@H](CC(N)=O)NC(=O)[C@H](CCC(N)=O)NC(=O)[C@H](Cc1ccc(O)cc1)NC(=O)[C@H](CC(C)C)NC(=O)[C@@H]1CCC(=O)N1)C(=O)N[C@@H](CC(C)C)C(=O)O | / | / | / | 3% | / | /
Cc1nc(-n2[nH]c3c(c2=O)CCCC3)[nH]c(=O)c1Cc1ccccc1 | 0 | i | ? | -15% | -5% | 10µM*
CCCCCn1c(=O)c2c(nc3n2CCN3c2ccc(Br)cc2)n(C)c1=O | / | / | / | -10% | / | 15%
CC(C)C[C@H](NC(=O)CNC(=O)[C@H](C)NC(=O)[C@H](CC(C)C)NC(=O)[C@H](CCCNC(=N)N)NC(=O)[C@H](Cc1cnc[nH]1)NC(=O)[C@@H](NC(=O)[C@@H](NC(=O)[C@@H]1CSSC[C@H](NC(=O)[C@@H](N)CO)C(=O)N[C@@H](CC(N)=O)C(=O)N[C@@H]([C@@H](C)O)C(=O)N[C@@H](C)C(=O)N[C@@H]([C@@H](C)O)C(=O)N1)C(C)C)[C@@H](C)O)C(=O)N[C@@H](CC(C)C)C(=O)N[C@@H](CO)C(=O)N[C@@H](CCCNC(=N)N)C(=O)N[C@@H](CO)C(=O)NCC(=O)NCC(=O)N[C@H](C(=O)N[C@H](C(=O)N[C@@H](CCCCN)C(=O)N[C@@H](CC(=O)O)C(=O)N[C@@H](CC(N)=O)C(=O)N[C@@H](Cc1ccccc1)C(=O)N[C@H](C(=O)N1CCC[C@H]1C(=O)N[C@H](C(=O)N[C@@H](CC(N)=O)C(=O)N[C@H](C(=O)NCC(=O)N[C@@H](CO)C(=O)N[C@@H](CCCCN)C(=O)N[C@@H](C)C(=O)N[C@@H](Cc1ccccc1)C(N)=O)C(C)C)[C@@H](C)O)C(C)C)C(C)C)C(C)C | / | / | / | -21% | / | /
CC(=O)Nc1ccc(Nc2cc(C)nc3c(-c4ccccc4)cnn23)cc1 | 0 | i | 3% | 84% | 14µM* | ?
O=C(NNC(=O)c1ccc(Cl)cc1Cl)c1csc(-c2cccnc2)n1 | -1 | i | 5% | ? | 2% | 0%
SMILES | CCT chaperon mod | Akt phos inh | aSyn rescue | Apoferritin bind | Mito fusion act | TDP-43 yeast inh
Cc1cccn2c(=O)c3cc(C(=O)N4CCCC(C)C4)sc3nc12 (centres undefined) | 1 | i | 6% | 2% | 5% | ?
O=C(NCCCOc1ccc([N+](=O)[O-])cc1Cl)OCc1ccccc1 | -2 | i | ? | / | / | 16µM*
CO[C@H]1COC(=O)C/C=C\[C@H](C)[C@@H](OC)COC(=O)[C@@H](C)COC(=O)C/C=C\[C@@H]1C | / | / | / | -8%[15.3 µM] | / | /
CCOC(=O)[C@]12CCCC=C1N(CCC1=CCCCC1)C(=O)[C@H](CC(=O)NCc1ccccc1)C2 | / | i | 3% | / | / | 22µM*
COC(=O)c1ccc(NC(=O)CSc2ccc(-c3sc(-c4ccccc4)nc3C)nn2)cc1 | / | / | / | 5% | / | 22%
COc1ccc(C(O)c2nc(-c3cccc(O)c3)cs2)cc1 (centres undefined) | 0 | i | ? | / | / | 20µM*
CC(=O)Nc1ccc(S(=O)(=O)Nc2cccc(-c3ccc(N4CCC(C)CC4)nn3)c2)cc1 | / | / | / | -13% | / | 4%
CC(Oc1ccccc1)C(=O)Nc1nc(-c2ccccn2)cs1 (centres undefined) | 5 | i | 22µM* | / | ? | ?
CC[C@H](C)[C@H](NC(=O)[C@H](Cc1ccc(O)cc1)NC(=O)[C@@H](NC(=O)[C@H](CCCN=C(N)N)NC(=O)[C@@H](N)CC(=O)O)C(C)C)C(=O)N[C@@H](Cc1cnc[nH]1)C(=O)N1CCC[C@H]1C(=O)O | / | / | / | -11% | / | /
CS(=O)(=O)N1CCC(C(=O)Nc2cccc(F)c2)CC1 | 1 | i | 3% | -12% | 0% | 1%
O=C(CSc1ccc(-c2ccccn2)nn1)Nc1ccc(F)c(F)c1 | 0 | i | 2% | -11% | -13% | 13µM*
COC(=O)c1sccc1NC(=O)c1cc(-c2ccc(C)cc2C)nc2ccccc12 | -2 | -117%* | -2% | -16% | 1% | 0%
CC(C)[C@H]1COC(c2cc(Cl)cc(Cl)c2)=N1 | / | / | / | -23%[163 µM] | / | /
CCn1cc(C(=O)N(C)c2cc(C)ccc2C)c2cc(OC)c(OC)cc2c1=O | / | / | / | -9% | / | 11%
COc1ccc(Br)cc1C1NC(c2ccc3c(c2)OCO3)=CC(c2cc(Cl)ccc2O)N1 (centres undefined) | / | / | 0% | / | / | /
O=S(=O)(NCC(c1ccco1)S(=O)(=O)c1cccs1)c1ccc(F)c(C(F)(F)F)c1 (centres undefined) | / | / | / | -14% | / | 0.89µM*
Cc1c(C(=O)N2CCCCC2)oc2ccc(Br)cc12 | -1 | i | 13% | / | 13% | ?
O=S(=O)(c1ccc(Cl)cc1)N1CCN=C1SCc1cccc(Cl)c1 | -1 | i | ? | 30% | 23% | 5%
COc1ccc(-c2nc(NC(=O)CSCCO)sc2C)cc1 | -56* | i | -4% | -11% | 7% | -7%
Cc1ccc(-c2noc(/C=C/c3ccccc3)n2)cc1 | -1 | i | -14% | -18% | 1% | -16%
ON=C(CCc1ccccc1)c1ccccc1 | -1 | i | 12% | / | / | 16µM*
CCOC(=O)c1c(NC(C)=O)sc2c(O)c(Br)cc(Br)c12 | -2 | i | -4% | 1% | ? | 13µM*
Cc1ccc(F)c(C2C3C=CCCC3(C)C(=O)N2Cc2ccccc2)c1 (centres undefined) | / | / | / | 7% | / | /
